This is a sample that favours compounds with a hit; in the whole collection about 1.6% have one here.
KCNQ2 block: KCNQ2 (rat) channel inhibition | O88943 | CHO-K1 KCNQ2, FluxOR thallium flux, 20 min; hits give low values | B-score at 10 µM | hit rate 1.1% among 310,000;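 active = fluorescence ratio B-score at most minus 3 library SDs, with starting brightness B-score within 2 library SDs, cut at about -5.5 in these data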
KCNQ2 enhance: potentiators of rat KCNQ2 potassium channel | O88943 | CHO-K1 KCNQ2, FluxOR thallium flux fluorescence; hits give high values | hit rate 0.54% among 310,000 | B-score at 10 µM;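 active = fluorescence ratio B-score at least 3 SD of library B-scores, with initial fluorescence B-score within 3 of them, cut at about 5.3 in these data; same plate scores as AID 2156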;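 also: B-score of peak minus minimum over baseline fluorescence ratio after K+ and Tl+ stimulus; positive B-score means potentiation of KCNQ2 with more thallium influx and brighter signal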
Kir21 confirm: confirmation of mouse Kir2.1 potassium channel inhibitors; shares compounds with KCNQ2 enhance; Kir2.1-expressing cells, FluxOR thallium flux fluorescence; hits give low values; Tl flux remaining, % of negative control (hits give low values), % at 10 µM; hit rate 41% among 2,300; AID 2032;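 active = Primary-screen hit whose thallium flux fell at least 3 control SD below untreated wells in both duplicates, with normal baseline fluorescence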;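 also: 0% = blank wells without stimulus and 100% = stimulated no-compound controls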
Target sequence (P35561 whole entry, looked up): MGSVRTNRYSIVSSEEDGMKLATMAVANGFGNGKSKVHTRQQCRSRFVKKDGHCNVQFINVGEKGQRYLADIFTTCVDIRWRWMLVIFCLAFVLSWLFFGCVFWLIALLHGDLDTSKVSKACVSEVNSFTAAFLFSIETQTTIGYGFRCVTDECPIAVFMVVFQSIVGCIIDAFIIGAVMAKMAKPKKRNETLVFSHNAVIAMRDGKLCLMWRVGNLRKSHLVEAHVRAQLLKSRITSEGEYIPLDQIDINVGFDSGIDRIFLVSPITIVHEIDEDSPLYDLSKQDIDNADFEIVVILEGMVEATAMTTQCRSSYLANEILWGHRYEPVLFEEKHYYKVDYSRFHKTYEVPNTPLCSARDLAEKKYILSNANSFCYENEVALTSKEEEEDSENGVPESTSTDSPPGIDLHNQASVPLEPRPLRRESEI
HEK293 ctr: parental HEK293 activity in Kir2.1 inhibitor counter-screen; shares compounds with KCNQ2 enhance; parental HEK293 cells, FluxOR thallium flux fluorescence; 0% = unstimulated blank wells; FluxOR signal as % of negative control (100 = no effect), % at 10 µM; hit rate 19% among 2,300; AID 2105;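 active = dye signal at least 3 control SD above or below untreated wells in both duplicates, raw fluorescence within 3, either direction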;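 also: percent is based on the flux ratio of peak minus minimum fluorescence over baseline F0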
CHO-K1 Tl ctr: counter-screen for KCNQ2 potentiators: effect in parental CHO-K1 cells | shares compounds with KCNQ2 enhance | FluxOR thallium flux fluorescence; zero = vehicle mean+3SD, 100% = vehicle-minus-blank window | activity increase over 3SD of controls, % at 10 µM | hit rate 43% among 1,200;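 active = signal rise of at least 3 SD above the untreated control mean, in both duplicate wells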;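 also: counter screen of KCNQ2 potentiator hits so any rise reflects channel-independent effects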
KCNQ1 sel pot: tests whether KCNQ2 potentiators also act on human KCNQ1 | shares compounds with KCNQ2 enhance | CHO KCNQ1 stable, FluxOR thallium flux fluorescence; beyond 3SD, as % of vehicle-control signal | activation over 3SD threshold, % at 10 µM | hit rate 28% among 1,200 | AID 2283;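 active = fluorescence ratio rise of at least 3 SD of vehicle wells above their mean, in both replicate wells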;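 also: 0% = vehicle mean plus 3 SD and 100% = vehicle minus unstimulated blank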
KCNQ2 pot confirm: confirmation of rat KCNQ2 potassium channel potentiators | shares compounds with KCNQ2 enhance | CHO-KCNQ2 cells, FluxOR thallium flux fluorescence | potentiation, less the hit threshold, % at 10 µM | hit rate 68% among 1,200 | AID 2287;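 active = fluorescence ratio rising 3 SD or more over the vehicle control mean in both replicates, plus primary screen hit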;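 also: peak minus minimum thallium fluorescence divided by baseline after K/Tl stimulus; 0% = vehicle mean plus 3 SD and 100% = vehicle minus unstimulated blank difference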
Kir21 spec: mouse Kir2.1 off-target activity of KCNQ2 potentiators; shares compounds with KCNQ2 enhance; HEK293 Kir2.1, FluxOR thallium flux fluorescence; hit rate 2% among 1,200; activity over 3SD threshold, % at 10 µM;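 active = fluorescence ratio rise of at least 3 SD above the vehicle-control mean, seen in both replicates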;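 also: 0% = vehicle mean plus 3 SD and 100% = vehicle minus no-stimulus blank window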
KCNQ2 W236L MoA: rat KCNQ2 W236L mutant potentiation by KCNQ2 potentiators | shares compounds with KCNQ2 enhance | CHO KCNQ2-W236L, automated patch clamp current | current increase over 3SD of negative controls (%), hits give high values, % at 25 µM | hit rate 10% among 940 | AID 2558;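 active = current increase at least 3 SD of the untreated controls above them in both duplicate recordings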
* = called active by the depositor; i = inactive; / = no result given.

SMILES | KCNQ2 block | KCNQ2 enhance | Kir21 confirm | HEK293 ctr | CHO-K1 Tl ctr | KCNQ1 sel pot | KCNQ2 pot confirm | Kir21 spec | others
N=c1n(Cc2ccccc2)c2ccccc2n1CC(O)c1ccco1 (centres undefined) | i | 0.66 | / | / | / | / | / | /
Cc1ccc(CN2CCC(c3cc(-c4cccs4)n[nH]3)CC2)cc1 | i | / | 26.0%* | i | / | / | / | /
CC(C)c1ccc(NC(=O)C2CC2c2ccccc2)cc1 (centres undefined) | i | 17.4* | i | i | 19.6* | -8.7 | 28.1* | -23.9 | KCNQ2 W236L MoA=i
Cc1cccc(NC(=O)NCc2ccc3c(c2)OCO3)c1 | i | 11.1* | i | i | 4.1* | -11.7 | 20.1* | -40.5 | KCNQ2 W236L MoA=i
Clc1ccc(OCCOCCNCc2ccccc2)cc1Cl | i | / | 22.5%* | i | / | / | / | /
Cc1csc(SCC(=O)NC(C)C2CC3CCC2C3)n1 (centres undefined) | i | 3.39 | / | / | / | / | / | /
COc1ccc(C(=O)CC(=O)c2ccccc2)cc1 | i | 0.38 | / | / | / | / | / | /
CCc1noc(C)c1C(=O)Nc1cccc2ncccc12 | i | / | / | / | / | / | / | /
CN(CC(=O)Nc1ccccc1Cl)CC(=O)Nc1ccccc1[N+](=O)[O-] | i | / | / | / | / | / | / | /
CC1Cc2ccccc2C(CCc2ccccc2)=N1 (centres undefined) | i | / | / | / | / | / | / | /
COc1ccccc1OCCCCCc1c(C)n[nH]c1C | i | / | / | / | / | / | / | /
c1ccc(CNCCC(Cc2ccccc2)c2ccco2)cc1 (centres undefined) | i | / | 17.0%* | 74.0%* | / | / | / | /
CN1CCN(NC(=O)NC2CCCCC2)CC1 | i | 1.8 | / | / | / | / | / | /
O=C(Nc1sc2c(c1C(=O)O)CCCC2)c1ccc(Cl)cc1 | i | 7.88* | i | i | -10.1 | -21.2 | -5.1 | -29.9
O=S(=O)(c1ccccc1Cl)N1CCC(Cc2ccccc2)CC1 | i | / | / | / | / | / | / | /
CCOC(=O)N/N=C\c1ccc([N+](=O)[O-])o1 | i | / | / | / | / | / | / | /
O=C(COc1cccc(NC(=O)c2cccc([N+](=O)[O-])c2)c1)c1ccc(Br)cc1 | i | 8.91* | i | i | 3.8* | -14.4 | 12.4* | -32.2 | KCNQ2 W236L MoA=i
CCN(CC)CC(=O)Nc1ccc(C)cc1C(=O)c1ccccc1 | i | / | / | / | / | / | / | /
O=C(Cc1ccc([N+](=O)[O-])cc1)N/N=C/c1ccc([N+](=O)[O-])o1 | i | / | / | / | / | / | / | /
CCNc1nc(NCC)n2c(SC(C(=O)Nc3cc(C)ccc3C)c3ccccc3)nnc2n1 (centres undefined) | i | / | / | / | / | / | / | /
COc1ccc2oc(C(=O)NCCN3CCOCC3)c(C)c2c1OC | i | 1.68 | / | / | / | / | / | /
CC(C)=CCc1cc([C@@H]2COc3c(ccc4c3C=CC(C)(C)O4)C2)c(O)cc1O | i | 6.01* | i | i | -7.0 | -2.5 | -25.0 | -28.0
CNCCCC1Sc2ccccc2Oc2ccccc21 (centres undefined) | i | 0.13 | 40.5%* | i | / | / | / | /
COc1ccccc1CN(C)C(=O)c1cc(-c2cc(OC)c(OC)c(OC)c2)nc2ccccc12 | i | / | / | / | / | / | / | /
CN(C)CCn1c(=N)n(CC(O)c2ccc(Cl)c(Cl)c2)c2ccccc21 (centres undefined) | i | 1.23 | / | / | / | / | / | /
SMILES | KCNQ2 block | KCNQ2 enhance | Kir21 confirm | HEK293 ctr | CHO-K1 Tl ctr | KCNQ1 sel pot | KCNQ2 pot confirm | Kir21 spec | others
COCCN(C(=O)COC(=O)Cc1c[nH]c2ccccc12)c1c(N)n(Cc2ccccc2)c(=O)[nH]c1=O | i | / | / | / | / | / | / | /
CCc1ccc(O)c(CNCCNCc2cc(CC)ccc2O)c1 | i | 2.82 | 50.0%* | i | / | / | / | /
O=C(NCc1ccc2c(c1)OCO2)c1nc(S(=O)(=O)Cc2ccccc2)ncc1Cl | i | / | / | / | / | / | / | /
CC(NCc1ccccc1Cl)C(=O)Nc1ccc(C#N)cc1 (centres undefined) | i | / | / | / | / | / | / | /
CCOc1ccc(NC(=O)Cc2ccc(NC3=NC4CS(=O)(=O)CC4S3)cc2)cc1 (centres undefined) | i | 17.3* | i | i | 8.6* | -18.1 | -17.7 | -30.2
O=C1NC(c2ccccc2O)Nc2ccccc21 (centres undefined) | i | / | / | / | / | / | / | /
Fc1ccc(CNC2CCN(Cc3ccccc3)CC2)cc1 | i | / | / | / | / | / | / | /
O=S1(=O)CC2SC(=S)N(Cc3ccccc3)C2C1 (centres undefined) | i | 0.07 | / | / | / | / | / | /
COCC(=O)N1CCCC(C(=O)c2ccc(-c3ccccc3)c(F)c2)C1 (centres undefined) | i | / | / | / | / | / | / | /
CCOC(=O)c1c(NC(=O)CCNCc2ccco2)sc2c1CCC2 | i | / | 28.0%* | i | / | / | / | /
Cc1ccc2c(c1)N(C(=O)CCC(=O)N1CCC(C(N)=O)CC1)CC(C)O2 (centres undefined) | i | / | / | / | / | / | / | /
c1ccc(-c2oc3ncnc(NCCCn4ccnc4)c3c2-c2ccccc2)cc1 | i | / | / | / | / | / | / | /
CCn1c(=S)sc2c(=O)n(CC(=O)Nc3ccc(OC)c(Cl)c3)c(C)nc21 | i | 0.08 | / | / | / | / | / | /
CC1CCCN(CCOCCOc2ccc(Br)cc2Cl)C1 (centres undefined) | i | / | / | / | / | / | / | /
O=C(Cc1ccc(Cl)cc1)NCc1ccccc1Cl | i | / | / | / | / | / | / | /
COC(=O)C1Cc2c([nH]c3ccccc23)C2(CCN(Cc3ccccc3)CC2)N1 (centres undefined) | i | / | 67.5%* | i | / | / | / | /
COc1ccccc1C(=O)NCCCNC(=O)c1cccnc1 | i | / | / | / | / | / | / | /
O=C(CN(Cc1ccccc1F)S(=O)(=O)c1ccc(Cl)cc1)NCCC1=CCCCC1 | i | / | / | / | / | / | / | /
CCn1c(=O)n(CCOC)c(=O)c2c3c(sc21)CCCC3 | i | 0.3 | / | / | / | / | / | /
Cc1sc2nc(C(C)C)nc(SCC(=O)N3CCOCC3)c2c1C | i | 12.2* | i | i | 5.3* | -17.6 | 34.3* | -38.1 | KCNQ2 W236L MoA=i
O=C(NC(=S)Nc1ccccc1N1CCOCC1)c1sc2ccccc2c1Cl | i | 0.64 | / | / | / | / | / | /
Cc1ccccc1NC(=O)COc1coc(CN2CCN(c3ccccc3)CC2)cc1=O | i | 0.01 | / | / | / | / | / | /
CCn1cc(CCC(=O)NCc2ccccc2OC)c2ccccc21 | i | 0.26 | 49.5%* | i | / | / | / | /
